# Data published in PMC7862700, “An all-to-all approach to the identification of sequence-specific readers for epigenetic DNA modifications on cytosine”.
# What was measured:
# Experiment in all cases: DAPPL (digital affinity profiling via proximity ligation, sequencing); 10 mM Tris-HCl pH 7.5, 50 mM NaCl, 1 mM DTT, 4% glycerol, room temperature, 30 min; GST-TFs on glutathione beads, 16-mer random dsDNA library, 0.1% formaldehyde crosslink after washing; high values mean tight binding
# [1] = target: T1, FLI1 (Homo sapiens, UniProt Q01543 1-452); details: protein: recombinant; tags: N-terminal GST; dsDNA, one strand shown
# T1 sequence: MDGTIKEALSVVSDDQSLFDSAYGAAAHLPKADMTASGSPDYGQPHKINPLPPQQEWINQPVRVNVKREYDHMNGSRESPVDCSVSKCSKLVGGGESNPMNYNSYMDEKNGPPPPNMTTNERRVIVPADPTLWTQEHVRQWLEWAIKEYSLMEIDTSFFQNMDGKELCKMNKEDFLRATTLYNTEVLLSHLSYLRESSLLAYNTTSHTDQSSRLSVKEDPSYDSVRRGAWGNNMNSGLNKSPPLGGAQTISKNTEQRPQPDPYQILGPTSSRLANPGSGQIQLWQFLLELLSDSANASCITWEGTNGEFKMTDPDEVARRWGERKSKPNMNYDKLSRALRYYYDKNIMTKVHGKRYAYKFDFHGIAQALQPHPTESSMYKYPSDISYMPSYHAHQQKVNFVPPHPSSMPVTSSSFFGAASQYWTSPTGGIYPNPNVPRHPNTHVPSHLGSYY
# Procedure, shortened: (§1)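 Yeast served to express human transcription factors as GST fusions, which were then captured on glutathione beads and labelled with DNA barcodes. Pooled with a tag-only sample, they were incubated with 200 nmole of a 16-mer random double-stranded DNA library for 30 min at room temperature in Tris/NaCl/DTT/glycerol buffer, washed, crosslinked with 0.1% formaldehyde, ligated by proximity, amplified by PCR and sequenced. Dividing each hexamer's read frequency for a factor by its frequency for the tag-only sample gives the binding signal.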
# [2] = target: T2, ELK1 (Homo sapiens, UniProt P19419 1-428); details: protein: recombinant; tags: N-terminal GST; dsDNA, one strand shown
# T2 sequence: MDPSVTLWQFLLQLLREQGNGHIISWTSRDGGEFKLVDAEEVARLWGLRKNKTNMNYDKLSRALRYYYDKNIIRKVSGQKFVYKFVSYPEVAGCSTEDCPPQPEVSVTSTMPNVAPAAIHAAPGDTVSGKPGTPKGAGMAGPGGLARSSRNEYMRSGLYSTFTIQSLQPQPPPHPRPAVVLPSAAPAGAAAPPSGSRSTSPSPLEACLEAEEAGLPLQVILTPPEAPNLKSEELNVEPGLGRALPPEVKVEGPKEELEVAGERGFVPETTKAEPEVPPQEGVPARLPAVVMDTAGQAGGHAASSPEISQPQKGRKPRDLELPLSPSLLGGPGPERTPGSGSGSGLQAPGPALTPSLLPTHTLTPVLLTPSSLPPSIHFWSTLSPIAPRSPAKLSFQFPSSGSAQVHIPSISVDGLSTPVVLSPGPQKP
# Procedure, shortened: as §1
# [3] = target: T3, GABPA (Homo sapiens, UniProt Q06546 1-454); details: protein: recombinant; tags: N-terminal GST; dsDNA, one strand shown
# T3 sequence: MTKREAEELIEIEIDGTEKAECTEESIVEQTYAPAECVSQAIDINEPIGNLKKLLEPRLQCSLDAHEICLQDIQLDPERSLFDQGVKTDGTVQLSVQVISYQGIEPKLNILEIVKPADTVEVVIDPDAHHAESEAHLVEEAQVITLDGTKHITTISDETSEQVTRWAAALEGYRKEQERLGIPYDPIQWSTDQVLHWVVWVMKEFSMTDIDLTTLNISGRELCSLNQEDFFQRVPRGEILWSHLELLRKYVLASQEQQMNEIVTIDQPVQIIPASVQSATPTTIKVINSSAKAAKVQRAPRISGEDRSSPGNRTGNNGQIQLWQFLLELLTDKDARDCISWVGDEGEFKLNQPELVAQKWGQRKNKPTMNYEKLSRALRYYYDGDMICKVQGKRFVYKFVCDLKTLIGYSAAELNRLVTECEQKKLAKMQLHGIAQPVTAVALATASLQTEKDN
# Procedure, shortened: as §1
# [4] = target: T4, ERG (Homo sapiens, UniProt P11308 1-479); details: protein: recombinant; tags: N-terminal GST; dsDNA, one strand shown
# T4 sequence: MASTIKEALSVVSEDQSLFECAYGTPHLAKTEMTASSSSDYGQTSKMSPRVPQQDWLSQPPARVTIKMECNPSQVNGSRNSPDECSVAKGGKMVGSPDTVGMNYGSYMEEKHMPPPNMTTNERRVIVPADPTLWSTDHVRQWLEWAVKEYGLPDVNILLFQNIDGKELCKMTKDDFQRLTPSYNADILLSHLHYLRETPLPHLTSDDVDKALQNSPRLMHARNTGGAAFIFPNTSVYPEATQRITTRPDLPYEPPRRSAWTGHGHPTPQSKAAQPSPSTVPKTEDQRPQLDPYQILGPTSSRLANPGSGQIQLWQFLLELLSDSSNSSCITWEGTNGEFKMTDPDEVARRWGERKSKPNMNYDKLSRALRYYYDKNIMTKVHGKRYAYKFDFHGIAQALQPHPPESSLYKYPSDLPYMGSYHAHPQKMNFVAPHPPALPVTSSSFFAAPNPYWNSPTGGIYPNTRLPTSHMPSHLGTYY
# Procedure, shortened: as §1
# [5] = target: ELF1 (Homo sapiens, UniProt P32519 1-619); details: protein: recombinant; tags: N-terminal GST; dsDNA, one strand shown
# Sequence of ELF1 (P32519 whole entry): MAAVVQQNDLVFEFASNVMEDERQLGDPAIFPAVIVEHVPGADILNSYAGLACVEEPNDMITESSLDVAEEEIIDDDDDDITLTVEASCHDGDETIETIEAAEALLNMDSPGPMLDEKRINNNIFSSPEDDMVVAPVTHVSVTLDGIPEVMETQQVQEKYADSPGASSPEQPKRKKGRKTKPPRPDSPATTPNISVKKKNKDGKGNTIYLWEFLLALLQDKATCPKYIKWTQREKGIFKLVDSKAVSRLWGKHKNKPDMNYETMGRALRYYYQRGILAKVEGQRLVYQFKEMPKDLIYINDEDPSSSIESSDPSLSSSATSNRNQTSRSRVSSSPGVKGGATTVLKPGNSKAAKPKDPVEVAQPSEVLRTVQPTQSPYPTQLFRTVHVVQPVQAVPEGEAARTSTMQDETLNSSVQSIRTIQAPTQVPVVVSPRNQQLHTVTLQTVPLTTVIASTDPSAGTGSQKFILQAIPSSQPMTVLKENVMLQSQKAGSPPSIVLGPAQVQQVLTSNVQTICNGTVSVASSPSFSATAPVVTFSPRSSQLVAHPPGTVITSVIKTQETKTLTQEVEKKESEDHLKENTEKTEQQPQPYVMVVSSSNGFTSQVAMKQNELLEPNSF
# Procedure, shortened: as §1
# [6] = target: T5, EHF (Homo sapiens, UniProt Q9NZC4 1-300); details: protein: recombinant; tags: N-terminal GST; dsDNA, one strand shown
# T5 sequence: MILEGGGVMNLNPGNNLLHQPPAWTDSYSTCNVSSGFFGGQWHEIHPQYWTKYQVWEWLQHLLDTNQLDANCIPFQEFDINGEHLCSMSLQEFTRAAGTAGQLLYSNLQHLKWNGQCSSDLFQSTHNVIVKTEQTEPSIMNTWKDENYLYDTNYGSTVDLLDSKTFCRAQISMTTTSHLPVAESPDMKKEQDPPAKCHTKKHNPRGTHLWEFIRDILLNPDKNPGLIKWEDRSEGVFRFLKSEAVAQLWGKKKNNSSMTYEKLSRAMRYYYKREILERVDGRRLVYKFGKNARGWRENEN
# Procedure, shortened: as §1
# [7] = target: SPI1 (Homo sapiens, UniProt P17947 1-270); details: protein: recombinant; tags: N-terminal GST; dsDNA, one strand shown
# Procedure, shortened: as §1
# [8] = target: SPIB (Homo sapiens, UniProt Q01892 1-262); details: protein: recombinant; tags: N-terminal GST; dsDNA, one strand shown
# Sequence of SPIB (Q01892 whole entry): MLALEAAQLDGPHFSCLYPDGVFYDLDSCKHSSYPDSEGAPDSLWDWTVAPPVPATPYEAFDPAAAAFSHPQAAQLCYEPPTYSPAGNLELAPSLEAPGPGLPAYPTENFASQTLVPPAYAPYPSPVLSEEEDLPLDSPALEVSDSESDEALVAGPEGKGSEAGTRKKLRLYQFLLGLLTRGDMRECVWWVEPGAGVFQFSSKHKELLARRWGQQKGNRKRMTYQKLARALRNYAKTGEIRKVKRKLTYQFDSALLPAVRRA
# Procedure, shortened: as §1
# [9] = target: T6, ELK3 (Homo sapiens, UniProt P41970 1-407); details: protein: recombinant; tags: N-terminal GST; dsDNA, one strand shown
# T6 sequence: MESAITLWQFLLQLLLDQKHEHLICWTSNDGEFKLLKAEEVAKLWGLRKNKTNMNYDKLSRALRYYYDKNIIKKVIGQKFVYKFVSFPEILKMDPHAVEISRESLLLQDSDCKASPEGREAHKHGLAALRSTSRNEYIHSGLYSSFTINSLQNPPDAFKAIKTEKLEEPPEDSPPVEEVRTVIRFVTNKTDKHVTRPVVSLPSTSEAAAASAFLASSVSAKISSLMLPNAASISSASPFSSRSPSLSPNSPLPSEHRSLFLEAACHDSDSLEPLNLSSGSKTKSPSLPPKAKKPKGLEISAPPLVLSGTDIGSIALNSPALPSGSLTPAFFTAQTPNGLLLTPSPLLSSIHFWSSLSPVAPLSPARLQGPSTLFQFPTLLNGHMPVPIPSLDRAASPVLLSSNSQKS
# Procedure, shortened: as §1
# [10] = target: T7, FEV (Homo sapiens, UniProt Q99581 1-238); details: protein: recombinant; tags: N-terminal GST; dsDNA, one strand shown
# T7 sequence: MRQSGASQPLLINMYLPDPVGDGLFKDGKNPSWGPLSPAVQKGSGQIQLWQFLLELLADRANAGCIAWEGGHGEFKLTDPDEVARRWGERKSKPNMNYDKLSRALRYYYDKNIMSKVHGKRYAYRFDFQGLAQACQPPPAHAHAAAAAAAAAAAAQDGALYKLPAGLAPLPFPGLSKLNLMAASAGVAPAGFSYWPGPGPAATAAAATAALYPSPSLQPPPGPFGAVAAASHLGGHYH
# Procedure, shortened: as §1
# [11] = target: ETV5 (Homo sapiens, UniProt P41161 1-510); details: protein: recombinant; tags: N-terminal GST; dsDNA, one strand shown
# Sequence of ETV5 (P41161 whole entry): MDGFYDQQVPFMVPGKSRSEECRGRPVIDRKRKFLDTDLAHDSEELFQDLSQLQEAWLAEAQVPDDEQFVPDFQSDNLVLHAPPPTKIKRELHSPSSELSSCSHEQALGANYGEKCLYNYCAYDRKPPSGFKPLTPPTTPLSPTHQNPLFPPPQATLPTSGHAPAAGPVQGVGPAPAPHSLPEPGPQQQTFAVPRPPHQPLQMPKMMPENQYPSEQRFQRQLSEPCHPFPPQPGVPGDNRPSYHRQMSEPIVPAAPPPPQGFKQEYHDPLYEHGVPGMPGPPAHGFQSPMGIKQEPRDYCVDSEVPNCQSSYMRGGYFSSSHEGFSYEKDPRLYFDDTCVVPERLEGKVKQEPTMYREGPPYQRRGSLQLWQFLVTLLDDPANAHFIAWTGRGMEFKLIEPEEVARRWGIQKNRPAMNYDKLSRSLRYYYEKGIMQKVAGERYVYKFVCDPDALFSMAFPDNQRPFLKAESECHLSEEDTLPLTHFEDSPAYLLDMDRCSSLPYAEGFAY
# Procedure, shortened: as §1
# [12] = target: HSF1 (Homo sapiens, UniProt Q00613 1-529); details: protein: recombinant; tags: N-terminal GST; chain copies: 3; dsDNA, one strand shown
# Sequence of HSF1 (Q00613 whole entry): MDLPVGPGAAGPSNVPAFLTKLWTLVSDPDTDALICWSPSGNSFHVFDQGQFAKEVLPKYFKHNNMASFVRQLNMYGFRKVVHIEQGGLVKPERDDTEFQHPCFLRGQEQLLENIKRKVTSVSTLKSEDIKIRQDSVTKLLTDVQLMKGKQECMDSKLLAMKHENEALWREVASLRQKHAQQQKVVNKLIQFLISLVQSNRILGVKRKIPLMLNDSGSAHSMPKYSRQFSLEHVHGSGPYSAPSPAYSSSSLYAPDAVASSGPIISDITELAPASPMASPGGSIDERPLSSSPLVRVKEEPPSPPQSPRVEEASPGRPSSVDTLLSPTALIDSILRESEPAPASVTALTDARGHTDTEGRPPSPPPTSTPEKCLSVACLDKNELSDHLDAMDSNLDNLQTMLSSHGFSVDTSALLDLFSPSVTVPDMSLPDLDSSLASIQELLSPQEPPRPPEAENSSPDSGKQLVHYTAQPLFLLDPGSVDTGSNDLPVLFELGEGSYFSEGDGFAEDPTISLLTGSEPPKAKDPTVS
# Procedure, shortened: as §1
# [13] = target: T8, SPIC (Homo sapiens, UniProt Q8N5J4 1-248); details: protein: recombinant; tags: N-terminal GST; dsDNA, one strand shown
# T8 sequence: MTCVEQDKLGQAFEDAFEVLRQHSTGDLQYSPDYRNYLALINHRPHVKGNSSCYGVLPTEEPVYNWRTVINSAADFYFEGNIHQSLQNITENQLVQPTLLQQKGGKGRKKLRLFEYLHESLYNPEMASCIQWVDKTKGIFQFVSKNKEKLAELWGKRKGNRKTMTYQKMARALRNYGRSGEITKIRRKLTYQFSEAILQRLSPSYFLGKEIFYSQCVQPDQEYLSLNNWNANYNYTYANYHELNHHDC
# Procedure, shortened: as §1
# [14] = target: ELF4 (Homo sapiens, UniProt Q99607 1-663); details: protein: recombinant; tags: N-terminal GST; dsDNA, one strand shown
# Sequence of ELF4 (Q99607 whole entry): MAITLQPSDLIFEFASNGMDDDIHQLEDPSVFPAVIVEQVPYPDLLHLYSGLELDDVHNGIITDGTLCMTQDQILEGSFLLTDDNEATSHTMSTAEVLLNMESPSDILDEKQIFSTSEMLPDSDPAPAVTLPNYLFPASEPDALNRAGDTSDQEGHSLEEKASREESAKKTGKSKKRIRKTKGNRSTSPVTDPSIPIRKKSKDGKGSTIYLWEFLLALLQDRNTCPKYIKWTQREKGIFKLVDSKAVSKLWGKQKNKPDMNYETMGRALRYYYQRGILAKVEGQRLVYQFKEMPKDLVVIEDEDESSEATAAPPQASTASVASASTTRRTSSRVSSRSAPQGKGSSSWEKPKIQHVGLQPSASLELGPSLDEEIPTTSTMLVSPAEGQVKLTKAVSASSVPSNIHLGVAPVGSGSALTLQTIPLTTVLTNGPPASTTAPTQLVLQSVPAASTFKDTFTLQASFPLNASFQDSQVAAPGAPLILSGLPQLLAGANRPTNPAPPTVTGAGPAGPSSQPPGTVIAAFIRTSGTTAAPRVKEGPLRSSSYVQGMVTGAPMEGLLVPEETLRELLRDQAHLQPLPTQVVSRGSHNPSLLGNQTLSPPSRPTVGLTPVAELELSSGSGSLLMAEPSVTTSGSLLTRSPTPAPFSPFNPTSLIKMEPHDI
# Procedure, shortened: as §1
# [15] = target: T9, ELK4 (Homo sapiens, UniProt P28324-2 1-405); details: protein: recombinant; tags: N-terminal GST; dsDNA, one strand shown
# T9 sequence: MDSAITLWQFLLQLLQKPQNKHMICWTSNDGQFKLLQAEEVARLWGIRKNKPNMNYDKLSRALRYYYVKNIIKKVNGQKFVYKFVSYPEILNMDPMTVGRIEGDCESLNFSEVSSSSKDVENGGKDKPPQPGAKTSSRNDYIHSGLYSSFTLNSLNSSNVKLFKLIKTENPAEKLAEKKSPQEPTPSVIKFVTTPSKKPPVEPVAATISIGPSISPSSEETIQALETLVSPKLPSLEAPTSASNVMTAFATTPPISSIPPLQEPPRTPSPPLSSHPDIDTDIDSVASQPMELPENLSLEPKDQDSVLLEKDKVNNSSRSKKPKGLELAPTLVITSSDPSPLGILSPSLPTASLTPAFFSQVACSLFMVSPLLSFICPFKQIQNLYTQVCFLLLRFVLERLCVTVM
# Procedure, shortened: as §1
# [16] = target: T10, ETV2 (Homo sapiens, UniProt O00321 1-342); details: protein: recombinant; tags: N-terminal GST; dsDNA, one strand shown
# T10 sequence: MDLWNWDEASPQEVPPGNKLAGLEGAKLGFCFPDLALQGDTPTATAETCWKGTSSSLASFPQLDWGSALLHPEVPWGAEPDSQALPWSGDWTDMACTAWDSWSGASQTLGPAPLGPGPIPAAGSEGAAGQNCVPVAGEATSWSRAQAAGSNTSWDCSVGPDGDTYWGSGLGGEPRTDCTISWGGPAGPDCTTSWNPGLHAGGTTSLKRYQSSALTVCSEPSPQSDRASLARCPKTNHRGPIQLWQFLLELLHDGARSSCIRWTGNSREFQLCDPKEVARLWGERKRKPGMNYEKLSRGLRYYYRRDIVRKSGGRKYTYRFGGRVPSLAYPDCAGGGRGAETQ
# Procedure, shortened: as §1
# [17] = target: T11, ELF3 (Homo sapiens, UniProt P78545 1-371); details: protein: recombinant; tags: N-terminal GST; dsDNA, one strand shown
# T11 sequence: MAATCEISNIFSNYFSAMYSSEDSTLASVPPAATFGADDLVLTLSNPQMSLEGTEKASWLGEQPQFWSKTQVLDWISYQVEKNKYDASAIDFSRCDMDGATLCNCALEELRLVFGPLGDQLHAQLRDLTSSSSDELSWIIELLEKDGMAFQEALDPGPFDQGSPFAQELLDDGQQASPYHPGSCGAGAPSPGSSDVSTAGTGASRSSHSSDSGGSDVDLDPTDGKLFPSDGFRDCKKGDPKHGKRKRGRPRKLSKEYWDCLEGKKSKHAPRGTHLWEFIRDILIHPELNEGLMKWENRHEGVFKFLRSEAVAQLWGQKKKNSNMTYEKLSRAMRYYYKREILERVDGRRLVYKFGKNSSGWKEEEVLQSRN
# Procedure, shortened: as §1
# [18] = target: CRX (Homo sapiens, UniProt O43186 1-299); details: protein: recombinant; tags: N-terminal GST; dsDNA, one strand shown
# Sequence of CRX (O43186 whole entry): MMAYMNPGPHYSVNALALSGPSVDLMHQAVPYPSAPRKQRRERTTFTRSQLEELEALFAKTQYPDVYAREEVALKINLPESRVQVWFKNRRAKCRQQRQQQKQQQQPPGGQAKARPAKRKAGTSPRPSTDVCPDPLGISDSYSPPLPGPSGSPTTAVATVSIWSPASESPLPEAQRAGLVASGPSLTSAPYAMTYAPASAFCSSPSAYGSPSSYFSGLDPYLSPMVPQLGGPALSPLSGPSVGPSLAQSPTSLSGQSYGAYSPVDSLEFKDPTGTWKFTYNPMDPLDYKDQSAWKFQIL
# Procedure, shortened: as §1
# [19] = target: ETV1 (Homo sapiens, UniProt P50549 1-477); details: protein: recombinant; tags: N-terminal GST; dsDNA, one strand shown
# Sequence of ETV1 (P50549 whole entry): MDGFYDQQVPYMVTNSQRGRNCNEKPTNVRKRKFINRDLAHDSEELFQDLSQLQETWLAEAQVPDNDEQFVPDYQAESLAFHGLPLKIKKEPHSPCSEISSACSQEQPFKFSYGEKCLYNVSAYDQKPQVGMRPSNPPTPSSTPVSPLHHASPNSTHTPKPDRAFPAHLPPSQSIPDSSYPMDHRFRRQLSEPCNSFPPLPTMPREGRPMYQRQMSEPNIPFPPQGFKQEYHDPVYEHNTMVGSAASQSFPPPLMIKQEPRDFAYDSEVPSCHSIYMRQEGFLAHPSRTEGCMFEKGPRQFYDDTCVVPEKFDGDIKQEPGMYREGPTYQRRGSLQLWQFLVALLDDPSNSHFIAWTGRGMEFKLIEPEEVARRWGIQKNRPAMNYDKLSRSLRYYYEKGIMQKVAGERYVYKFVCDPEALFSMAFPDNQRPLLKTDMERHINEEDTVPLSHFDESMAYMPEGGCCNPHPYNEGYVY
# Procedure, shortened: as §1
sequence,measurement,setting,value
TCAAAA,binding signal,[1],"1.12 fold enrichment (6-mer frequency, TF over GST control)"
same,binding signal,[2],"1.12 fold enrichment (6-mer frequency, TF over GST control)"
same,binding signal,[3],"1.23 fold enrichment (6-mer frequency, TF over GST control)"
same,binding signal,[4],"1.14 fold enrichment (6-mer frequency, TF over GST control)"
same,binding signal,[5],"1.19 fold enrichment (6-mer frequency, TF over GST control)"
same,binding signal,[6],"1.1 fold enrichment (6-mer frequency, TF over GST control)"
same,binding signal,[7],"1.3 fold enrichment (6-mer frequency, TF over GST control)"
same,binding signal,[8],"1.15 fold enrichment (6-mer frequency, TF over GST control)"
same,binding signal,[9],"1.17 fold enrichment (6-mer frequency, TF over GST control)"
same,binding signal,[10],"1.13 fold enrichment (6-mer frequency, TF over GST control)"
same,binding signal,[11],"1.17 fold enrichment (6-mer frequency, TF over GST control)"
same,binding signal,[12],"1.19 fold enrichment (6-mer frequency, TF over GST control)"
same,binding signal,[13],"1.24 fold enrichment (6-mer frequency, TF over GST control)"
same,binding signal,[14],"1.22 fold enrichment (6-mer frequency, TF over GST control)"
same,binding signal,[15],"1.25 fold enrichment (6-mer frequency, TF over GST control)"
same,binding signal,[16],"1.23 fold enrichment (6-mer frequency, TF over GST control)"
same,binding signal,[17],"1.39 fold enrichment (6-mer frequency, TF over GST control)"
same,binding signal,[18],"1.28 fold enrichment (6-mer frequency, TF over GST control)"
same,binding signal,[19],"1.23 fold enrichment (6-mer frequency, TF over GST control)"
